Experimental findings from PubChem BioAssay (EPA / NIEHS) are described below.

Calls of active or inactive are those of the source. Rule for the calls: active = hit-call score of the fitted dose curve at least 0.9, where 1 is the maximum; inactive = score below 0.9.

Read-out in test [1]: Vascular endothelial growth factor receptor 2 (Homo sapiens) (UniProt P35968)
Briefly: BSK_4H_VEGFRII: BioMAP Diversity Plus: 4H Assay for Vascular endothelial growth factor receptor 2 (VEGFR2) Biomarker Activity (AID 2283031).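 For AC50: cell-surface VEGFR2 protein level quantified by ELISA.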 Particulars: primary human endothelial cells (HUVEC); actives raise or lower the signal. Summed up: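 Primary human umbilical vein endothelial cells (4H system), 24 h exposure; cell-surface VEGFR2 measured by ELISA. Bidirectional fitting versus DMSO; cytotoxicity checked in parallel by SRB total-protein staining.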

Read-out in test [2]: Human Leukocyte Antigen - DR isotype (HLADR), HLA-DRA (gene 3122)
In words: BSK_BE3C_HLADR: BioMAP Diversity Plus: BE3C Assay for Human Leukocyte Antigen - DR isotype (HLADR) Biomarker Activity (AID 2283032). Particulars: primary human bronchial epithelial cells; actives raise or lower the signal. The essentials: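 Cell-surface HLA-DR ELISA readout at 24 h after dosing in the BE3C primary human lung bronchial epithelial system; gain or loss of signal against DMSO, with parallel sulforhodamine B staining of total protein for overt cytotoxicity.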

Read-out in test [3]: Vascular cell adhesion molecule 1 (VCAM1), VCAM1 (gene 7412)
In words: BSK_4H_VCAM1: BioMAP Diversity Plus: 4H Assay for Vascular cell adhesion molecule 1 (VCAM1) Biomarker Activity (AID 2283033).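 For outcome: cell-surface VCAM-1 protein measured by ELISA.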 Particulars: primary human endothelial cells (HUVEC); actives raise or lower the signal. Summed up:
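VCAM-1 ELISA read 24 h after chemical dosing of HUVEC in the BioMAP 4H system, with gain or loss of signal fitted relative to DMSO. Parallel SRB staining (560 nm) checked overt cytotoxicity.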

Read-out in test [4]: Monokine induced gamma interferon (MIG), CXCL9 (gene 4283)
In words: BSK_BE3C_MIG: BioMAP Diversity Plus: BE3C Assay for Monokine induced gamma interferon (MIG) Biomarker Activity (AID 2283035). Particulars: primary human bronchial epithelial cells; actives raise or lower the signal. The essentials: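 hu bronchial epithelial 1° cells, 24 h cpd; MIG by ELISA; bidirectional fit, DMSO = baseline.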

Read-out in test [5]: Transforming growth factor beta 1 (TGFb1), TGFB1 (gene 7040)
In words: BSK_BE3C_TGFb1: BioMAP Diversity Plus: BE3C Assay for Transforming growth factor beta 1 (TGFb1) Biomarker Activity (AID 2283036;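 note: TGF-b1 protein level measured by ELISA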). Particulars: primary human bronchial epithelial cells; actives raise or lower the signal. The essentials:
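ELISA readout of TGF-b1 from human lung bronchial epithelial primary cells, taken 24 h post-treatment. Gain or loss of signal fitted relative to DMSO baseline, with parallel SRB staining for overt cytotoxicity.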

Read-out in test [6]: Plasminogen activator inhibitor-1 (PAI1), SERPINE1 (gene 5054)
Briefly: BSK_BE3C_PAI1: BioMAP Diversity Plus: BE3C Assay for Plasminogen activator inhibitor-1 (PAI1) Biomarker Activity (AID 2283037). The conditions noted are these: primary human bronchial epithelial cells; actives raise or lower the signal. Summed up:
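PAI-1 was measured by ELISA in human primary bronchial epithelial cultures 24 h after chemical dosing, with cytotoxicity checked by SRB total-protein staining in parallel cultures. Activity was fitted in both directions relative to DMSO.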

Read-out in test [7]: urokinase plasminogen activator (uPA), PLAU (gene 5328)
In words: BSK_BE3C_uPA: BioMAP Diversity Plus: BE3C Assay for urokinase plasminogen activator (uPA) Biomarker Activity (AID 2283038).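 For outcome: uPA protein level quantified by ELISA in cell cultures; uPA read one day after compound addition.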 The conditions noted are these: primary human bronchial epithelial cells; actives raise or lower the signal. Summed up: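 Primary human bronchial epithelial cells, uPA measured by ELISA 24 h after dosing. Bidirectional change relative to DMSO; cytotoxicity checked in parallel cultures by sulforhodamine B total-protein staining.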

Read-out in test [8]: Urokinase-type plasminogen activator receptor (uPAR), PLAUR (gene 5329)
In words: BSK_BE3C_uPAR: BioMAP Diversity Plus: BE3C Assay for Urokinase-type plasminogen activator receptor (uPAR) Biomarker Activity (AID 2283039).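 Note: cells exposed to compound for one day before measurement.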 Particulars: primary human bronchial epithelial cells; actives raise or lower the signal. Summed up: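 uPAR levels were measured by ELISA after 24 h compound treatment of primary human bronchial epithelial cells, fitted in both directions relative to DMSO. Parallel SRB staining served as the cytotoxicity read-out.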

Read-out in test [9]: Interleukin-6 (IL6), IL6 (gene 3569)
In words: BSK_CASM3C_IL6: BioMAP Diversity Plus: CASM3C Assay for Interleukin-6 (IL6) Biomarker Activity for (AID 2283040). The conditions noted are these: primary human coronary artery smooth muscle cells; actives raise or lower the signal.

Read-out in test [10]: Tissue plasminogen activator (tPA), PLAT (gene 5327)
In words: BSK_BE3C_tPA: BioMAP Diversity Plus: BE3C Assay for Tissue plasminogen activator (tPA) Biomarker Activity (AID 2283041).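 Note: tPA level quantified by ELISA one day after compound addition.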 The conditions noted are these: primary human bronchial epithelial cells; actives raise or lower the signal. Summed up: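 tPA measured by ELISA 24 h after dosing human primary bronchial epithelial cells (BE3C system). Changes in either direction were fitted against DMSO. Parallel cultures were stained with SRB to flag overt cytotoxicity.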

Read-out in test [11]: Interleukin-8 (IL8), CXCL8 (gene 3576)
In words: BSK_CASM3C_IL8: BioMAP Diversity Plus: CASM3C Assay for Interleukin-8 (IL8) Biomarker Activity (AID 2283042).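 Note: IL-8 protein level quantified by ELISA.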 Particulars: primary human coronary artery smooth muscle cells; actives raise or lower the signal.

Read-out in test [12]: Human Leukocyte Antigen - DR isotype (HLADR), HLA-DRA (gene 3122)
Briefly: BSK_CASM3C_HLADR: BioMAP Diversity Plus: CASM3C Assay for Human Leukocyte Antigen - DR isotype (HLADR) Biomarker Activity (AID 2283043).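 Note: cell-surface HLA-DR protein level quantified by ELISA.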 The conditions noted are these: primary human coronary artery smooth muscle cells; actives raise or lower the signal.

Read-out in test [13]: Macrophage colony-stimulating factor (MCSF), CSF1 (gene 1435)
In words: BSK_CASM3C_MCSF: BioMAP Diversity Plus: CASM3C Assay for Macrophage colony-stimulating factor (MCSF) Biomarker Activity (AID 2283044).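 Note: M-CSF protein amount quantified by ELISA after 24 h exposure.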 Particulars: primary human coronary artery smooth muscle cells; actives raise or lower the signal.

Read-out in test [14]: Low-density lipoprotein receptor (LDLR), LDLR (gene 3949)
In words: BSK_CASM3C_LDLR: BioMAP Diversity Plus: CASM3C Assay for Low-density lipoprotein receptor (LDLR) Biomarker Activity (AID 2283045).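 Note: LDLR protein level on the cell surface quantified by ELISA.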 The conditions noted are these: primary human coronary artery smooth muscle cells; actives raise or lower the signal.

Read-out in test [15]: Monocyte Chemoattractant Protein-1 (MCP1), CCL2 (gene 6347)
In words: BSK_CASM3C_MCP1: BioMAP Diversity Plus: CASM3C Assay for Monocyte Chemoattractant Protein-1 (MCP1) Biomarker Activity (AID 2283046).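 Note: MCP-1 level quantified by ELISA 24 h after dosing.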 The conditions noted are these: primary human coronary artery smooth muscle cells; actives raise or lower the signal.

The nature of test [16]: BSK_CASM3C_Proliferation: Cell Proliferation Assessment in the BioMAP Diversity Plus: CASM3C Assay (AID 2283047).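 Note: sulforhodamine B total protein stain as relative cell number at 560 nm; sub-confluent cells exposed 48 h before staining; fitted both ways against DMSO so gain or loss of cell number.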 Particulars: primary human coronary artery smooth muscle cells.
Read-out in test [17]: Monokine induced gamma interferon (MIG), CXCL9 (gene 4283)
In words: BSK_CASM3C_MIG: BioMAP Diversity Plus: CASM3C Assay for Monokine induced gamma interferon (MIG) Biomarker Activity (AID 2283048).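 Note: MIG protein level measured by ELISA.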 Particulars: primary human coronary artery smooth muscle cells; actives raise or lower the signal.

Read-out in test [18]: serum amyloid A (SAA), SAA1 (gene 6288)
Briefly: BSK_CASM3C_SAA: BioMAP Diversity Plus: CASM3C Assay for serum amyloid A (SAA) Biomarker Activity (AID 2283049).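 Note: SAA protein level quantified by ELISA.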 The conditions noted are these: primary human coronary artery smooth muscle cells; actives raise or lower the signal.

Test [19] can be described thus: BSK_CASM3C_SRB: Viability Assessment in the BioMAP Diversity Plus: CASM3C Assay (AID 2283050). The conditions noted are these: primary human coronary artery smooth muscle cells.

Take `OCCN1CN(CCO)CN(CCO)C1`: the AC50 in test [1] was 33.9 µM (active); in test [2], 35.5 µM (active); in [3], 29.8 µM (active); in test [13] it was 5 µM (active); in test [14], 0.17 µM (active); in test [19] it was 20 µM (active). For the same compound, the outcome in test [4], in test [5], in test [6], in test [7], in test [8] and in test [9] was inactive. Besides, the outcome in [10], in [11], in test [12], in test [15], in test [16] and in test [17] was inactive. Moreover, the result in [18] was inactive.

Consider `O=C(O)CCC(F)(F)C(F)(F)C(F)(F)C(F)(F)C(F)(F)F`, for which the result in [1], in test [2], in test [3], in test [4], in test [6] and in [7] was inactive. For the same compound, the outcome in test [8], in [9], in test [10], in [11], in test [12] and in test [13] was inactive. Besides, the outcome in [14], in test [15], in test [16], in test [17], in [18] and in test [19] was inactive.

Take `Oc1cc2ccccc2cc1O`: the outcome in test [1], in [2], in test [3], in test [4], in [5] and in test [6] was inactive. Moreover, the result in [7], in test [8], in test [9], in [10], in test [11] and in test [12] was inactive. Also, the outcome in test [13], in [14], in [15], in test [16], in test [17] and in test [18] was inactive. Further, in [19], the outcome was inactive.

As for `O=P(O)(O)CCC(F)(F)C(F)(F)C(F)(F)C(F)(F)C(F)(F)C(F)(F)F`, the outcome in test [1], in test [2], in [3], in [4], in test [6] and in test [7] was inactive. Further, the result in test [8], in test [9], in test [10], in [11], in [12] and in [13] was inactive. Moreover, the result in [14], in test [15], in test [16], in test [17], in [18] and in [19] was inactive.

With `Clc1ccc(Nc2nnc(Cc3ccncc3)c3ccccc23)cc1`, the outcome in test [1], in [2], in test [3], in test [4], in [5] and in test [8] was inactive. Also, the result in [9], in test [10], in test [11], in [12], in test [13] and in test [14] was inactive. Further, the outcome in [15] and in test [19] was inactive. Further, the AC50 is 3.84 µM (active) in [6], 5.6 µM (active) in [7], 3.48 µM (active) in test [16] and 0.507 µM (active) in [18].

For the compound `C=CC(=C)CC/C=C(\C)CCC=C(C)C`, the result in [1], in test [2], in test [3], in test [4], in [5] and in test [6] was inactive. The outcome in [7], in test [8], in test [9], in [10], in [11] and in test [12] was inactive. Also, the result in [13], in [14], in [15], in test [16], in test [17] and in test [18] was inactive. Also, the outcome in test [19] was inactive.

The AC50 is the concentration giving half of the maximal activity seen.
